Assay outcomes (PubChem BioAssay)
FLuc counter = firefly luciferase modulation, counter-screen for miR-21 project | P08659 | purified FLuc, Km substrates, luminescence inhibition | Potency, µM (highest dose often 57.5 µM), for the others: top-dose activity change, negative = inhibition, most hits filed as inhibitors | hit rate 6.9% among 360,000;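 note: plate controls were vehicle for no effect and reference inhibitor for full effect; nearly all actives have a fitted effect of over 55% in size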
Target sequence (P08659 whole entry, looked up): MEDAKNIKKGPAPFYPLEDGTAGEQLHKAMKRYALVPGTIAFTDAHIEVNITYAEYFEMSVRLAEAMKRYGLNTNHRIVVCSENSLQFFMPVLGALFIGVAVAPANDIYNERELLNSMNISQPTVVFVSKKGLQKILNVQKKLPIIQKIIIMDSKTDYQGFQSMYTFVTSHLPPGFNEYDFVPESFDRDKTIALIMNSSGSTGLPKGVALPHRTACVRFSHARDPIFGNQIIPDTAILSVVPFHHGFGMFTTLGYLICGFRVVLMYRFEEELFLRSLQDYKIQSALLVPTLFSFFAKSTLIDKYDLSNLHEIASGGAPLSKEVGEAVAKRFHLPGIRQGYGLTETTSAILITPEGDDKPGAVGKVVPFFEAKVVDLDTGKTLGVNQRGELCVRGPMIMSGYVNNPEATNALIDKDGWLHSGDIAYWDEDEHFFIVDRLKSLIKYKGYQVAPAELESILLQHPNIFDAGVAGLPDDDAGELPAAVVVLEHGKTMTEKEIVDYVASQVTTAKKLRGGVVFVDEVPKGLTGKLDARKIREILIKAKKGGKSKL
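Biochemical qHTS of compounds, final roughly 60 µM downward over six points, against 10 nM purified firefly luciferase using Km concentrations of substrates (10 uM D-luciferin, 10 uM ATP) in Tris acetate pH 7.5 buffer; luminescence output.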
ELG1 genotoxic = inducers of genotoxicity in HEK293T ELG1-luciferase cells. HEK293T ELG1-luciferase reporter, luminescence, 16 h. hit rate 1.3% among 330,000. Potency, µM (highest dose often 46 µM), for the others: at the highest dose activity change, positive = activation, hits mostly activators; note: % of control where 0% means no effect; nearly all actives have a fitted effect of over 60% in size
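Cells (2,000/well) expressing the ELG1-luciferase fusion are dosed by pin tool and kept 16 hr at 37 °C, 5% CO2. Signal comes from ONE-Glo luciferase reagent after 30 min at room temperature.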
Rab9 prom act = Rab9 promoter activation | Huh7 Rab9 promoter-luciferase reporter, luminescence, 24 h | hit rate 2.8% among 320,000 | AID 485297 | Potency, µM (series often up to 9.22 µM), for inactives: top-dose activation, negative = inhibition, most hits filed as activators; note: % of control where 0% means no effect; nearly all actives have a fitted effect of over 60% in size
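Huh7 cells stably carrying Rab9 promoter–luciferase reporter, plated 1500 cells/well, compound added after 2 h and incubated 24 h at 37 °C; luciferase luminescence then read after 10 min with detection reagent.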
NPC1 promoter act = activators of NPC1 promoter; Huh7 NPC1 promoter luciferase reporter, 24 h; Potency, µM (series often up to 9.22 µM), inactives show at the top dose activation, most hits filed as activators; hit rate 2.4% among 320,000; AID 485313; note: % of control where 0% means no effect; nearly all actives have a fitted effect of over 60% in size
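In 1536-well qHTS, Huh7 cells harboring an NPC1 promoter–luciferase construct received compound for 24 h; activation was quantified by luminescence following luciferase reagent addition.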
KinaseGlo FLuc = Kinase-Glo luciferase inhibition (counter-screen); Q27757; Kinase-Glo luciferase, ATP luminescence, 8 min; Potency, µM (series often up to 38.3 µM), for inactives: at the highest dose activity change, negative = inhibition, hits mostly inhibitors; hit rate 0.28% among 200,000; note: % is set by controls: 0 for no effect and ±100 for the full control effect; nearly all actives have a fitted effect of over 60% in size
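Luminescence was the read-out, taken after 8-minute incubation at ambient temperature. Luciferase turned over luciferin with 10 uM ATP in imidazole pH 7.2 buffer containing KCl, MgCl2, Tween 20 and BSA.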
SMN2 splice enh = increases expression of the SMN2 splice variant; Potency, µM (top dose mostly 46.1 µM), for inactives: at the highest dose activity change, positive = activation, most hits filed as activators; hit rate 2.8% among 210,000; HEK293 SMN2-luciferase splicing reporter, luminescence, 30-36 h; note: % of control where 0% means no effect; nearly all actives have a fitted effect of over 55% in size
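qHTS luciferase splicing reporter: luminescence rises when SMN2 exon 7 is included in transfected HEK293 cells. Compound exposure lasted 30-36 h at 37C, with 4.5 mM final sodium butyrate as control, followed by a ONE-Glo read.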
An asterisk follows results filed as active; ? = inconclusive; nt = no result given; [ ] = another dose, or the depositor's remark. In the library only some 7.3% were active in any assay of this set; here they are far more common. Calls come from the whole dose curve; as a rule, active = well fitted curve in the direction sought with a large enough effect; inconclusive = small, poorly fitted or top-dose-only effect, or another doubt; inactive = no such curve, though single readings can be large; an effect the other way counts as inactive or inconclusive. Potency is the fitted concentration of half-maximal effect.

SMILES	FLuc counter	ELG1 genotoxic	Rab9 prom act	NPC1 promoter act	KinaseGlo FLuc	SMN2 splice enh
CC(C)(C)c1ccc(C(=O)NC(=S)NCc2cccnc2)cc1	23.9µM*	-3.0%	3.4%	12.6%	-1.0%	-39.9%
C1CCC(CNc2c3c(nc4nnnn24)CCCC3)CC1	1.7%	1.3%	-0.5%	-3.1%	4.1%	-21.9%
Cc1ccc(CNc2nc3ccccc3n2C)o1	?	?	2µM*	?	nt	nt
O=C(O)c1ccccc1COc1ccccc1Cl	15.1µM*	11.5%	0.0%	4.1%	-1.9%	25.7%
C=CCC1(CC=C)CCCN1C(=O)C1CCC(=O)N(CCc2ccc(OC)cc2)C1 (stereo not given)	10.7µM*	?	2.51µM*	2.51µM*	nt	nt
CC1Oc2ccccc2C=C1/C=N/NC(=O)c1ccccc1 (stereo not given)	6.01µM*	?	2.51µM*	?	-2.5%	14.1µM*
CCOC(=O)C1CCN(C(=O)CNC(=O)c2nn(-c3ccc(OC)c(Cl)c3)c(=O)c3ccccc23)CC1	2.69µM*	1.5%	20.9%	24.5%	nt	nt
COc1ccc(Cn2cnc([N+](=O)[O-])c2)cc1[N+](=O)[O-]	2.7%	4.0%	0.9%	-1.8%	nt	nt
Cc1cc2nc([C@H](C)C(=O)c3ccc(Cl)cc3)c(=O)[nH]c2cc1C	nt	nt	nt	nt	-1.1%[7.66 µM]	3.55µM*
COc1cc(/C=N/NC(=O)C23CC4CC(CC(C4)C2)C3)cc(Br)c1O	13.5µM*	1.7%	3.0%	-1.1%	0.1%	5.7%
COc1ccc(C2SCC(=O)N2c2ccc(C)cc2)cc1 (stereo not given)	6.6%	-1.1%	2.1%	0.5%	nt	nt
CCc1ccc(C2C(C(=O)Nc3ccccc3)=C(C)Nc3nc(SCC(=O)c4ccc(C)cc4)nn32)cc1 (stereo not given)	-1.6%	nt	nt	nt	nt	nt
CC1(C(=O)O)CCC(C(=O)NCCc2ccccc2)C1(C)C (stereo not given)	5.2%	1.3%	-1.3%	0.1%	-0.1%	3.0%
COc1ccc2c(c1)OC/C(=C\c1ccc(OC)c(O)c1)C2=O	nt	nt	nt	nt	-7.1%	-25.9%
Cc1ccc(S(=O)(=O)Nc2nc3ccccc3s2)cc1	1.0%	0.6%	0.6%	-0.4%	-1.9%	17.1%
CCOC(=O)c1ccc(NC(=O)C2C3CCCCC32)cc1 (stereo not given)	15.1µM*	22.8%	?	?	nt	nt
O=C(OCC1COc2ccccc2O1)c1c(F)cccc1F (stereo not given)	15.1µM*	?	9.9%	-1.3%	nt	nt
CC(C)OC(=O)CSc1nnnn1-c1ccc2c(c1)OCCO2	16.9µM*	2.0%	?	22.5%	0.9%	-1.4%
CCn1c(COc2ccc3ccccc3c2C)nnc1SCC(=O)Nc1cccc(C(=O)O)c1	?	-3.6%	-2.1%	-1.2%	nt	nt
Nc1nc(Cl)nc2c1ncn2[C@@H]1O[C@H](CO)[C@@H](O)[C@H]1O	-0.8%	8.2%	0.3%[46.1 µM]	2.3%[46.1 µM]	-1.0%	-81.7%
COCCN(C(=S)Nc1ccc(OC)cc1)C(C)c1cccs1 (stereo not given)	-2.1%	-7.7%	-5.2%	-2.2%	1.8%	-3.6%
O=C(Nc1nc(-c2ccc3c(c2)OCO3)cs1)C1COc2ccccc2O1 (stereo not given)	?	0.2%	-0.2%	0.3%	0.5%	5.7%
CC(C)(C)OC(=O)C[C@@H]1C/C=C\C[C@@H](CC(=O)NCCO)C(=O)NC[C@H](c2ccccc2)OC1=O	nt	-5.3%	nt	nt	nt	nt
CCN(CC)C(=O)C1CCCN(C(=O)Nc2ccc(NC(=O)N3CCCC(C(=O)N(CC)CC)C3)cc2)C1 (stereo not given)	4.0%	-5.2%	-0.6%	0.5%	17.8%	-5.0%
COc1ccc(C2C(C(=O)Nc3ccccc3)=C(C)Nc3nc(SCC(=O)c4ccc(C)cc4)nn32)cc1 (stereo not given)	-5.3%	nt	nt	nt	nt	nt
SMILES	FLuc counter	ELG1 genotoxic	Rab9 prom act	NPC1 promoter act	KinaseGlo FLuc	SMN2 splice enh
COc1cc(CNc2ncnc3c2[nH]c2ccc(C)cc23)cc(OC)c1	26.9µM*	-11.3%	-8.0%	0.1%	nt	nt
Cc1ccc(C(=O)NCC(=O)Nc2cc(C)ccn2)cc1	26.9µM*	?	11.1%	4.7%	nt	nt
CN(Cc1nccs1)C(=O)c1cc(COc2cccc3cnccc23)on1	3.1%	-13.9%	-26.1%	-21.7%	nt	nt
CCOC(=O)c1sc(NC(=O)CCN2CCCCCC2)c(C(=O)OCC)c1C	2.1%	0.9%	-2.7%	-2.2%	0.0%	7.1%
COc1cc2cc(/C=C/C(=O)c3ccco3)c(Cl)nc2cc1OC	-5.1%	6.7%	-6.5%	-3.5%	-5.6%	?
COc1ccc(CNc2nc(-c3ccco3)nn2C(=O)CC(C)C)cc1	nt	nt	nt	nt	nt	12.6µM*
c1ccc(-c2csc(-c3ccncc3)n2)cc1	15.1µM*	18.5%	24.0%	18.2%	1.1%	22.8%
CCN(CC)C(=O)c1cc(-c2ccccc2OC)on1	16.9µM*	?	?	?	-9.3%	12.2%
COc1ccc(NC(=O)/C(C#N)=C\c2ccc(OCc3ccc(C(=O)O)cc3)c(OC)c2)cc1	-18.9%	?	-2.5%	-3.6%	5.3%	27.2%
COc1ccccc1OCC(=O)Nc1ccc2c(c1)OCCO2	16.9µM*	?	?	?	nt	nt
COc1ccc(S(=O)(=O)N2CCN(C(=O)c3ccc(=O)[nH]n3)CC2)cc1OC	1.3%	-0.5%	-4.7%	0.4%	nt	nt
COc1ccc(Cn2c(=O)sc3ccccc32)cc1	2.1%	3.3%	-0.9%	-0.9%	-2.1%	?
Cc1cc(=O)n2[nH]c(-c3ccc(F)cc3)cc2n1	16.9µM*	?	?	?	-1.9%	24.7%
Cc1ccc(NC(=O)Cc2nnc(SCC(=O)Nc3ccc(N4CCOCC4)cc3)n2C)cc1	12µM*	5.3%	-0.2%	2.0%	nt	nt
O=C(COc1ccc(-c2ccccc2)cc1)Nc1cccnc1	5.36µM*	16.6%	-3.2%	-11.5%	nt	nt
CSCC[C@H](NC(=O)Cc1c(C)c2cc3c4c(oc3cc2oc1=O)CCCC4)C(=O)O	10.7µM*	1.9%	0.7%	-0.1%	nt	nt
Cc1nc2nncn2c(NCc2ccc(F)cc2)c1C	-2.0%	nt	nt	nt	nt	-74.3%
CC(C)c1ccc(NC(=O)C(=O)C2C(=O)Nc3ccccc32)cc1 (stereo not given)	?	5.0%	21.2%	7.4%	-0.6%	10.9%
